Data reported in PubChem BioAssay (Tox21).
Several values for one entry are separate records, joined by “and”; a condition that tells them apart may be missing. Equal entries are not always repeated. More than one record can exist for a structure, and the calls need not agree. Activity calls are given as the source filed them. Entries that show only a call come without a potency. Unless noted, calls come from the whole dose curve; as a rule, active = well fitted curve in the direction sought with a large enough effect in the repeat runs; inconclusive = weak or mixed curves; inactive = no such curve, though single readings can be large; an effect the other way counts as inactive or inconclusive.

Columns and labels:
[1] = qHTS assay to identify small molecule antagonists of the glucocorticoid receptor (GR) signaling pathway - cell viability counter screen (AID 720693); note: nearly all actives have a fitted effect of over 55% in size
[2] = qHTS assay for identifying genotoxic compounds that show differential cytotoxicity against isogenic chicken DT40 cell lines with known DNA damage response pathways - wild type cell line (AID 743012); note: nearly all actives have a fitted effect of over 60% in size; note: potency is the fitted concentration of half-maximal effect
Procedure, shortened: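 Endpoint: CellTiter-Glo luminescence, 30 min RT. Cells: wild type DT40, 300/well. Exposure: compounds in DMSO, 40 h, 37 C/5% CO2, after ~0.5 h pre-incubation.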

[3] = qHTS assay for identifying genotoxic compounds that show differential cytotoxicity against isogenic chicken DT40 cell lines with known DNA damage response pathways - Rev3 mutant cell line (AID 743014); note: nearly all actives have a fitted effect of over 55% in size; note: potency is the fitted concentration of half-maximal effect
[4] = qHTS assay for identifying genotoxic compounds that show differential cytotoxicity against isogenic chicken DT40 cell lines with known DNA damage response pathways - Rad54/Ku70 mutant cell line (AID 743015); note: nearly all actives have a fitted effect of over 60% in size; note: potency is the fitted concentration of half-maximal effect
[5] = qHTS assay to identify small molecule antagonists of the androgen receptor (AR) signaling pathway - cell viability counter screen (AID 743033; note: nearly all actives have a fitted effect of over 45% in size; note: potency is the fitted concentration of half-maximal effect)
[6] = qHTS assay to identify small molecule antagonists of the androgen receptor (AR) signaling pathway using the MDA cell line - cell viability counter screen (AID 743041; note: nearly all actives have a fitted effect of over 45% in size; note: potency is the fitted concentration of half-maximal effect)
Procedure, shortened: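 qHTS viability read-out; MDA-kb2 AR-luc; R1881-stimulated; 16 h exposure at 37C, 0% CO2; CellTiter-Fluor, 30 min; fluorescence intensity.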

[7] = qHTS assay to identify small molecule antagonists of the thyroid receptor (TR) signaling pathway - cell viability counter screen (AID 743064); note: nearly all actives have a fitted effect of over 50% in size; note: potency is the fitted concentration of half-maximal effect
Procedure, shortened: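 In rat pituitary GH3.TRE-Luc reporter cells co-exposed to compound and 1 nM T3 for 23.5 h, cytotoxicity was assessed with CellTiter-Fluor in the same wells, read by fluorescence.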

[8] = qHTS assay to identify small molecule antagonists of the thyroid receptor (TR) signaling pathway (AID 743065); note: nearly all actives have a fitted effect of over 55% in size; note: potency is the fitted concentration of half-maximal effect
Procedure, shortened: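 GH3.TRE-Luc rat pituitary cells carrying two TR response elements driving luciferase were plated for 4 h, given compound plus 1 nM T3 (final), and incubated 23.5 h at 37 C. ONE-Glo luminescence measured reporter inhibition; CellTiter-Fluor fluorescence tracked cytotoxicity.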

[9] = test system: thyroid hormone receptor (rat, GH3 cells); assay: qHTS assay to identify small molecule agonists of the thyroid receptor (TR) signaling pathway (AID 743066; calls by dose curve)
[10] = target: Estrogen receptor (Homo sapiens) (UniProt P03372); assay: qHTS assay to identify small molecule antagonists of the estrogen receptor alpha (ER-alpha) signaling pathway (AID 743069; active = well fitted curve in the direction sought with a large enough effect in the signal ratio in the repeat runs, not every such curve was filed as active; inconclusive = weak or mixed curves, or effect the other way; inactive = no such curve, though single readings can be large or run the other way; the % refers to the signal ratio; note: potency is the fitted concentration of half-maximal effect)
Sequence of Estrogen receptor (Homo sapiens) (P03372 whole entry, looked up): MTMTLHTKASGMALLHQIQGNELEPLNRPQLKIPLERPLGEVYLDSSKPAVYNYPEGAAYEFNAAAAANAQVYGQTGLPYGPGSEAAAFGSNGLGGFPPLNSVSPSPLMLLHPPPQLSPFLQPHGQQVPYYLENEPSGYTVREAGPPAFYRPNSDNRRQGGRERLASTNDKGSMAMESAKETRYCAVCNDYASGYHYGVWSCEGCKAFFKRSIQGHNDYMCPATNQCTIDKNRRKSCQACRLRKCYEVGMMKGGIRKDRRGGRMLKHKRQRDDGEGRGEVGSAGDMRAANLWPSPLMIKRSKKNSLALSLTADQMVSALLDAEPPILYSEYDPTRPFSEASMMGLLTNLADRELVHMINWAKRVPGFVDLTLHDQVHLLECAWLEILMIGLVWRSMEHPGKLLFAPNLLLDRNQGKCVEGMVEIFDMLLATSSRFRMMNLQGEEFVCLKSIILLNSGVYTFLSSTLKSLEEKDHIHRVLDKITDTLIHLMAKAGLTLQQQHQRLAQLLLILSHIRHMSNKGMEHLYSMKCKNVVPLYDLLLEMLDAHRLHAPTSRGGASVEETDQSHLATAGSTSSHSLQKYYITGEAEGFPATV
Procedure, shortened: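 Screening used a UAS-driven beta-lactamase reporter integrated into HEK293 cells expressing ER-alpha, stimulated with 17beta-estradiol alongside test compounds over 18 hr at 37C; signal came from LiveBLAzer B/G FRET fluorescence.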

[11] = target: Estrogen receptor (Homo sapiens) (UniProt P03372); assay: qHTS assay to identify small molecule agonists of the estrogen receptor alpha (ER-alpha) signaling pathway (AID 743075; calls by dose curve; note: potency is the fitted concentration of half-maximal effect)
[12] = qHTS assay to identify small molecule antagonists of the estrogen receptor alpha (ER-alpha) signaling pathway using the BG1 cell line - cell viability counter screen (AID 743081);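 note: compound given together with 17beta-estradiol as the ER stimulus; nearly all actives have a fitted effect of over 45% in size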; note: potency is the fitted concentration of half-maximal effect
[13] = qHTS assay to identify small molecule antagonists of the estrogen receptor alpha (ER-alpha) signaling pathway - cell viability counter screen (AID 743074; calls by dose curve; note: nearly all actives have a fitted effect of over 45% in size; note: potency is the fitted concentration of half-maximal effect)
[14] = target: Estrogen receptor (Homo sapiens) (UniProt P03372); assay: qHTS assay to identify small molecule agonists of the estrogen receptor alpha (ER-alpha) signaling pathway using the BG1 cell line (AID 743079); note: nearly all actives have a fitted effect of over 20% in size
[15] = qHTS assay to identify small molecule antagonists of the estrogen receptor alpha (ER-alpha) signaling pathway using the BG1 cell line (AID 743080; calls by dose curve;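 note: BG1 cells stimulated with 17beta-estradiol alongside compound; nearly all actives have a fitted effect of over 25% in size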; note: potency is the fitted concentration of half-maximal effect)
Procedure, shortened: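 Seeding, 24 h rest, compound transfer from DMSO, 17beta-estradiol addition, 21.5 h incubation, CellTiter-Fluor (30 min, 37 C), then ONE-Glo (30 min, room temperature): this sequence was run on BG1-Luc-4E2 reporter cells.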

[16] = target: Aromatase (Homo sapiens) (UniProt P11511); assay: qHTS assay to identify aromatase inhibitors (AID 743083); note: nearly all actives have a fitted effect of over 55% in size; note: potency is the fitted concentration of half-maximal effect
Sequence of Aromatase (Homo sapiens) (P11511 whole entry, looked up): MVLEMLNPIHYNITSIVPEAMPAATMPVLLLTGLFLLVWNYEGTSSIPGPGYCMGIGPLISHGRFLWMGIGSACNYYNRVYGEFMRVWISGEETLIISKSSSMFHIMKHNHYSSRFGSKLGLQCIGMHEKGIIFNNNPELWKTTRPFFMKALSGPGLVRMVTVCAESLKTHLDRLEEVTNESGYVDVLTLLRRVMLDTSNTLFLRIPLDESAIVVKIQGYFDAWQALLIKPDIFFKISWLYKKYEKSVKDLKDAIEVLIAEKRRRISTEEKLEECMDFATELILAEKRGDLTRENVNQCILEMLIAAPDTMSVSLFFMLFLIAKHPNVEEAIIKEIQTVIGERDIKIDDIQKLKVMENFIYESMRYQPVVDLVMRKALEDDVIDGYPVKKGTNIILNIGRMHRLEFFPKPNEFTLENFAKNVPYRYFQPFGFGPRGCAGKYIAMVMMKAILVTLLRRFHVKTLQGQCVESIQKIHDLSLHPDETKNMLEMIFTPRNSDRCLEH

SMILES	Potency [1]	Potency [2]	Potency [3]	Potency [4]	Potency [5]	Potency [6]	Potency [7]	Potency [8]	outcome [9]	Potency [10]	Potency [11]	Potency [12]	Potency [13]	Potency [14]	Potency [15]	Potency [16]
CN(C)c1ccc(C(=N)c2ccc(N(C)C)cc2)cc1	inactive	5.38 µM (active) and 11.7 µM (active)	2.4 µM (active) and 8.31 µM (active)	3.81 µM (active) and 11.7 µM (active)	34.2 µM (active) and 37.4 µM (active)	60.4 µM (active)	53.8 µM (active) and 26.3 µM (active)	7.6 µM (active) and 7.4 µM (active)	inactive	37.4 µM [inconclusive] (active)	inactive	30.3 µM (active) and 14.8 µM (active)	–	–	–	–
CCC(C)C=O (configuration not stated)	inactive	inactive	inactive	inactive	inactive	inactive	inactive	inactive	inactive	inactive	inactive	inactive	inactive	inactive	inactive	inactive
Cc1cc(Cc2ccc(N)c(C)c2)ccc1N	inactive	61.1 µM (active)	68.6 µM (active) and 54.5 µM (active)	61.1 µM (active) and 68.6 µM (active)	inactive	inactive	inactive	inactive	inactive	–	–	inactive	inactive	–	–	–
CNC[C@H](O)[C@@H](O)[C@H](O)[C@H](O)CO	inactive	inactive	inactive	inactive	inactive	inactive	inactive	inactive	inactive	–	–	inactive	inactive	–	–	–
O=S(=O)(O)CCS	inactive	inactive	inactive	inactive	inactive	inactive	inactive	inactive	inactive	inactive	inactive	inactive	inactive	inactive	inactive	inactive
CC1(C)O[C@@H]2C[C@H]3[C@@H]4C[C@H](F)C5=CC(=O)CC[C@]5(C)[C@H]4[C@@H](O)C[C@]3(C)[C@]2(C(=O)CO)O1	inactive	inactive	inactive	inactive	inactive	inactive	inactive	inactive	inactive	–	–	inactive	inactive	inactive	–	inactive
Cc1ccc(N)c(S(=O)(=O)O)c1	inactive	inactive	inactive	inactive	inactive	inactive	inactive	inactive	inactive	–	–	inactive	inactive	–	–	inactive
COCC(=O)O	inactive	inactive	inactive	inactive	inactive	inactive	inactive	inactive	inactive	inactive	inactive	inactive	inactive	inactive	inactive	inactive
Cc1ccc(C(=O)O)o1	inactive	inactive	inactive	inactive	inactive	inactive	inactive	inactive	inactive	–	–	inactive	inactive	–	–	inactive
C=C(C)C(=O)OCCCCCCCCCCCC	inactive	inactive	inactive	inactive	inactive	inactive	inactive	inactive	inactive	inactive	inactive	inactive	inactive	inactive	inactive	inactive
CCOC(=O)[C@H](CCc1ccccc1)N[C@@H](C)C(=O)N1Cc2ccccc2C[C@H]1C(=O)O	inactive	inactive	inactive and 61.6 µM (active)	inactive	inactive	inactive	inactive	inactive	inactive	inactive	inactive	inactive	inactive	inactive	inactive	inactive
Cc1cc(O)c2c(c1)C(=O)c1cc(O)cc(O)c1C2=O	inactive	27.3 µM (active)	inactive and 38.6 µM (active)	1.68 µM (active) and 3.06 µM (active)	12 µM (active) and inactive	inactive	inactive and 30.6 µM (active)	23.8 µM (active) and 15.4 µM (active)	inactive	inactive	–	29.9 µM (active) and 24.3 µM (active)	inactive	–	inactive	23.8 µM (active) and 54.5 µM (active)
Oc1c(Cl)cc(Cl)c(Cl)c1Cl	inactive	67.1 µM (active)	–	–	–	inactive	–	47.5 µM (active) and 30.6 µM (active)	inactive	34 µM [inconclusive] (active)	inactive	inactive	53.8 µM (active)	–	inactive and 68.6 µM (active)	inactive
CN(C)c1cccc(O)c1	inactive	–	inactive	inactive	inactive	inactive	inactive	inactive	inactive	–	–	inactive	inactive	–	–	inactive
CC1=CC[C@H]2C[C@@H]1C2(C)C	inactive	inactive	inactive	inactive	inactive	inactive	–	inactive	inactive	inactive	inactive	inactive	inactive	inactive	inactive	inactive
CC1COc2ccccc2N1C(=O)C(Cl)Cl (configuration not stated)	inactive	–	30.6 µM (active) and 24.3 µM (active)	61 µM (active) and 38.5 µM (active)	inactive	–	9.67 µM (active) and 19.3 µM (active)	8.62 µM (active) and 15.3 µM (active)	inactive	inactive	24.5 µM [inconclusive] (active)	inactive	inactive	inactive	30.6 µM (active) and 68.5 µM (active)	61 µM (active) and inactive
S=c1nc[nH]c2nc[nH]c12	inactive	23.7 µM (active)	53.1 µM (active)	inactive	5.36 µM (active)	inactive	inactive	inactive	inactive	–	inactive	inactive	–	inactive	–	inactive
CCCCCCCCCCCCN	inactive	inactive and 15.4 µM (active)	inactive and 21.7 µM (active)	inactive and 19.3 µM (active)	inactive and 54.9 µM (active)	–	inactive and 24.3 µM (active)	–	inactive	–	–	inactive	inactive and 54.9 µM (active)	–	–	61.1 µM (active)
O=C1O[C@H](CO)[C@@H](O)[C@H](O)[C@H]1O	inactive	inactive	inactive	inactive	inactive	inactive	inactive	–	–	inactive	inactive	inactive	inactive	inactive	inactive	inactive
C=C(C)C(=O)OCC(CC)(COC(=O)C(=C)C)COC(=O)C(=C)C	inactive	inactive	–	–	inactive	inactive	inactive	inactive	inactive	–	–	inactive	–	–	–	inactive
CCOC(=O)C1OC1c1ccccc1 (configuration not stated)	inactive	inactive	inactive	inactive	inactive	inactive	–	–	inactive	–	–	inactive	inactive	–	–	inactive
CC(C)n1c(/C=C/[C@@H](O)C[C@@H](O)CC(=O)O)c(-c2ccc(F)cc2)c2ccccc21	inactive	1.06 µM (active) and 6.11 µM (active)	9.4 nM (active) and 3.06 µM (active)	3.35 µM (active) and 8.63 µM (active)	–	inactive	inactive	13.3 µM (active) and 21.7 µM (active)	inactive	–	–	inactive	inactive	–	–	–
CCCCC/C=C\C/C=C\CCCCCCCC(=O)OC	inactive	30.6 µM (active)	30.6 µM (active)	21.7 µM (active)	inactive	inactive	inactive	–	inactive	inactive	inactive	inactive	inactive	inactive	inactive	inactive
C/C=C(C)/C=C/C=C(C)C	inactive	61.1 µM (active)	–	54.5 µM (active)	inactive	inactive	inactive	–	inactive	–	–	inactive	inactive	–	–	inactive
O=C(c1cc(O)c(O)c(O)c1)c1ccc(O)c(O)c1O	inactive	48.4 µM (active) and 13.7 µM (active)	30.5 µM (active) and 13.7 µM (active)	30.5 µM (active) and 13.7 µM (active)	inactive	inactive	–	43.1 µM (active) and 68.6 µM (active)	inactive	inactive	inactive	68.4 µM (active) and 61.1 µM (active)	inactive	inactive	inactive	inactive
